Experimental findings from ChEMBL document CHEMBL1961873, “Compounds: GSK PKIS; Assays: Nanosyn kinase panel” (2012) are described below.

Sequence of Protein kinase C beta type (Homo sapiens) (P05771 2-671 limits assumed): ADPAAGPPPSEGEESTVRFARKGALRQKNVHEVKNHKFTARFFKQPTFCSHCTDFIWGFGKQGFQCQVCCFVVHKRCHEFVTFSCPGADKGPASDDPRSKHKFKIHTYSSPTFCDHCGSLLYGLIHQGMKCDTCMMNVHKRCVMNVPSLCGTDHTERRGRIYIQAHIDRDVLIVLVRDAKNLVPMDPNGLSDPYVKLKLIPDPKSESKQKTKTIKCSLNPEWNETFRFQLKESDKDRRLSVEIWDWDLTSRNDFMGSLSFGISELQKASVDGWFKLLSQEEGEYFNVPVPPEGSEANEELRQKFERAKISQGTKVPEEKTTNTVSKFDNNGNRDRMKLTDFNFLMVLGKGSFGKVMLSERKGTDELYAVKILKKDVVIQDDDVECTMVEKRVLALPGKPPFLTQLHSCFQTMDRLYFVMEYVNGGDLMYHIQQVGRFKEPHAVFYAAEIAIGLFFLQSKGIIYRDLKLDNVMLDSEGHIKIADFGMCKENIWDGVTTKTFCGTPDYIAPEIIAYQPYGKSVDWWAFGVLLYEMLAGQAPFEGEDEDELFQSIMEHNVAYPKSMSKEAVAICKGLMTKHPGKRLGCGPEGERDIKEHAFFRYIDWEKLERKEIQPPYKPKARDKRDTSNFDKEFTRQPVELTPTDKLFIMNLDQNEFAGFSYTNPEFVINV

The first assay deals with Protein kinase C alpha type (Homo sapiens) (UniProt P17252). The settings on record: at 1 µM.
The inhibition is the relative decrease from the control value, in per cent. Consider `C[C@@H](Oc1cc(-n2cnc3ccc(OCC4CCN(C)CC4)cc32)sc1C(N)=O)c1ccccc1Cl`, for which the inhibition is 5.2%.
Still for that read-out and setting: in the case of `CCc1cccc(CC)c1/C=C/c1cncc(C(=O)NC)c1` it was 3.13%.
The same measure, in the same setting: the value for `CS(=O)(=O)CCNCc1cc(-c2cc3c(Nc4ccc(OCc5cccc(F)c5)c(Cl)c4)ncnc3s2)cs1` was 1.44%; that for `Cc1nnc(-c2ccc(C)c(-c3ccc(C(=O)NCc4ccc(Cl)cc4)cc3)c2)o1` was -1.62%; that for `CN1CCN(CCCNc2nc3ccc(Oc4ccc(NC(=O)Nc5cc(C(F)(F)F)ccc5F)cc4)cc3[nH]2)CC1` was -1.52%.
On to `NS(=O)(=O)c1ccc(N/N=C2\C(=O)Nc3ccc(-c4cnco4)cc32)cc1`, for which the inhibition is -1.84%.
As for `Fc1ccc(-c2ncn(C3CCNCC3)c2-c2ccnc(Oc3ccc4c(c3)OCO4)n2)cc1`, the inhibition is 3.68%.
Consider `COc1ccc(C2=C(N3CCc4ccccc43)C(=O)NC2=O)cc1`, for which the inhibition was determined as 3.07%.
`O=C1Nc2ccc(I)cc2C1=Cc1cc(Br)c(O)c(Br)c1`: the inhibition came out at 0.59%.
Turning to `Fc1ccc(-c2ncn(CCCN3CCOCC3)c2-c2ccncc2)cc1`, the inhibition was 1.07%.
`CN(C)CCCNc1nccc(-c2c(-c3ccc(F)cc3)nn3cc(C(F)(F)F)ccc23)n1`: the inhibition was -2.14%.
Turning to `COc1cccc(/C=N/Nc2ncnc3c2cnn3-c2cccc(OC)c2)c1`, the inhibition was 0.85%.
As to `O=C1Nc2ccccc2/C1=C/Nc1ccc(-n2cncn2)cc1`, the inhibition was determined as 1.82%.
For `COc1cc2ncn(-c3cc(OCc4cccs4)c(C(N)=O)s3)c2cc1OC`, the inhibition is -2.59%.
The same measure, in the same setting: the value for `Fc1ccc(-c2nc3n(c2-c2ccncc2)CCS3)cc1` was -1.43%.
Consider `O=C1NC(=O)C(c2cccc(Cl)c2)=C1Nc1ccc(Cl)c(C(=O)O)c1`, for which the inhibition was 0.21%.
On the same count and under the same terms, in the case of `Fc1ccc(-c2ncn(C3CCNCC3)c2-c2ccnc(Oc3ccc(Oc4ccccc4)cc3)n2)cc1` it was 4.49%; in that of `COc1ccc(-c2ccc3c(NC(=O)C4CC4)n[nH]c3n2)cc1`, -0.98%.
On to `CN(c1ccc(NC(=O)Nc2c(Cl)cccc2Cl)cc1)c1ccnc(Nc2cccc(CS(C)(=O)=O)c2)n1`, for which the inhibition came out at 2.02%.
Regarding `Fc1ccc(-c2ncn(C3CCNCC3)c2-c2ccnc(Oc3ccc(F)c(F)c3)n2)cc1`, the inhibition is -0.82%.
Still for that read-out and setting: the value for `Cc1ccc(NC(=O)c2ccoc2)cc1-c1ccc(C(=O)NCC2CC2)cc1` was 0.82%.
Still for that read-out and setting: the value for `NCc1ccc(-n2c(-c3nonc3N)nc3cnccc32)cc1` was 41%.
Still for that read-out and setting: the value for `NC(=O)c1ccc(Oc2nccc(-c3c(-c4ccc(F)cc4)ncn3C3CCNCC3)n2)cc1` was 2.25%; that for `CCc1nccc2c1nc(-c1nonc1N)n2CC` was 2.71%; that for `CCC(=O)Nc1ccc(C)c(-c2ccc(C(=O)NCC3CC3)cc2)c1` was 0.8%.
`CN(C)CCOc1ccc(-c2cc(-c3ccc4c(c3)CCC4=NO)c(-c3ccncc3)o2)cc1`: the inhibition came out at 1.32%.
Take `Nc1nccc(-c2c(-c3ccc(F)cc3)ncn2C2CCC(O)CC2)n1` (stereo not drawn): the inhibition is 10.2%.
For the molecule `COc1ccc2cc(-c3c(-c4ccncc4)nc(-c4ccc([S+](C)[O-])cc4C)n3C)ccc2c1` (stereo not drawn), the inhibition stood at 1.35%.
`CCS(=O)(=O)c1ccc(OC)c(Nc2ncc(-c3cccc(-c4ccccc4F)c3)o2)c1`: the inhibition came to 1.66%.
Same read-out and setting: the value for `NS(=O)(=O)c1ccc(Nc2cc(-c3ccc(O)c(F)c3)n[nH]2)cc1` was 0.4%; that for `O=C(Nc1n[nH]c2cc(-c3cc(F)ccc3F)ccc12)C1CC1` was 1.99%; that for `NS(=O)(=O)c1ccc(N/N=C2\C(=O)Nc3ccc(C(=O)NCCCn4ccnc4)cc32)cc1` was 3.66%.
Same read-out and setting: in the case of `CCN(CC)Cc1ccc(Nc2nccc(-c3cnn4ncccc34)n2)cc1` it was 17.8%; in that of `COc1ccc2ncn(-c3cc(O[C@H](C)c4ccccc4Cl)c(C(N)=O)s3)c2c1`, -1.38%.

The next assay has as its target Protein kinase C beta type (Homo sapiens) (UniProt P05771). As to conditions: at 0.1 µM.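 Further: PKC-beta1 splice variant of the enzyme, figure reported as mean inhibition, measured within the GSK PKIS kinase profiling panel.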
Consider `C[C@@H](Oc1cc(-n2cnc3ccc(OCC4CCN(C)CC4)cc32)sc1C(N)=O)c1ccccc1Cl`, for which the inhibition is 1.4%.
`CCc1cccc(CC)c1/C=C/c1cncc(C(=O)NC)c1`: the inhibition is 0.31%.
Regarding `CS(=O)(=O)CCNCc1cc(-c2cc3c(Nc4ccc(OCc5cccc(F)c5)c(Cl)c4)ncnc3s2)cs1`, the inhibition was determined as 0.43%.
Same read-out and setting: the value for `Cc1nnc(-c2ccc(C)c(-c3ccc(C(=O)NCc4ccc(Cl)cc4)cc3)c2)o1` was 0.85%; that for `CN1CCN(CCCNc2nc3ccc(Oc4ccc(NC(=O)Nc5cc(C(F)(F)F)ccc5F)cc4)cc3[nH]2)CC1` was 2.13%.
On the same count and under the same terms, in the case of `NS(=O)(=O)c1ccc(N/N=C2\C(=O)Nc3ccc(-c4cnco4)cc32)cc1` it was 1.26%; in that of `Fc1ccc(-c2ncn(C3CCNCC3)c2-c2ccnc(Oc3ccc4c(c3)OCO4)n2)cc1`, 1.12%.
Still for that read-out and setting: in the case of `COc1ccc(C2=C(N3CCc4ccccc43)C(=O)NC2=O)cc1` it was 1.02%.
For `O=C1Nc2ccc(I)cc2C1=Cc1cc(Br)c(O)c(Br)c1`, the inhibition was 0.25%.
Still for that read-out and setting: in the case of `Fc1ccc(-c2ncn(CCCN3CCOCC3)c2-c2ccncc2)cc1` it was -0.46%; in that of `CN(C)CCCNc1nccc(-c2c(-c3ccc(F)cc3)nn3cc(C(F)(F)F)ccc23)n1`, 2.22%.
With `COc1cccc(/C=N/Nc2ncnc3c2cnn3-c2cccc(OC)c2)c1`, the inhibition was -0.96%.
Regarding `O=C1Nc2ccccc2/C1=C/Nc1ccc(-n2cncn2)cc1`, the inhibition was found to be 0.83%.
On the same count and under the same terms, in the case of `COc1cc2ncn(-c3cc(OCc4cccs4)c(C(N)=O)s3)c2cc1OC` it was 5.39%; in that of `Fc1ccc(-c2nc3n(c2-c2ccncc2)CCS3)cc1`, 0.64%; in that of `O=C1NC(=O)C(c2cccc(Cl)c2)=C1Nc1ccc(Cl)c(C(=O)O)c1`, 0.61%.
`Fc1ccc(-c2ncn(C3CCNCC3)c2-c2ccnc(Oc3ccc(Oc4ccccc4)cc3)n2)cc1`: the inhibition is 1.48%.
The same measure, in the same setting: the value for `COc1ccc(-c2ccc3c(NC(=O)C4CC4)n[nH]c3n2)cc1` was -0.58%; that for `CN(c1ccc(NC(=O)Nc2c(Cl)cccc2Cl)cc1)c1ccnc(Nc2cccc(CS(C)(=O)=O)c2)n1` was 0.67%; that for `Fc1ccc(-c2ncn(C3CCNCC3)c2-c2ccnc(Oc3ccc(F)c(F)c3)n2)cc1` was -0.22%.
`Cc1ccc(NC(=O)c2ccoc2)cc1-c1ccc(C(=O)NCC2CC2)cc1`: the inhibition is 1.84%.
For `NCc1ccc(-n2c(-c3nonc3N)nc3cnccc32)cc1`, the inhibition was determined as 29.1%.
As for `NC(=O)c1ccc(Oc2nccc(-c3c(-c4ccc(F)cc4)ncn3C3CCNCC3)n2)cc1`, the inhibition came to 1.04%.
Same read-out and setting: in the case of `CCc1nccc2c1nc(-c1nonc1N)n2CC` it was 2.42%; in that of `CCC(=O)Nc1ccc(C)c(-c2ccc(C(=O)NCC3CC3)cc2)c1`, 0.07%; in that of `CN(C)CCOc1ccc(-c2cc(-c3ccc4c(c3)CCC4=NO)c(-c3ccncc3)o2)cc1`, -1.02%.
Take `Nc1nccc(-c2c(-c3ccc(F)cc3)ncn2C2CCC(O)CC2)n1` (stereo not drawn): the inhibition was 3.05%.
Consider `COc1ccc2cc(-c3c(-c4ccncc4)nc(-c4ccc([S+](C)[O-])cc4C)n3C)ccc2c1` (stereo not drawn), for which the inhibition turned out to be 2.04%.
For `CCS(=O)(=O)c1ccc(OC)c(Nc2ncc(-c3cccc(-c4ccccc4F)c3)o2)c1`, the inhibition came to 0.49%.
Take `NS(=O)(=O)c1ccc(Nc2cc(-c3ccc(O)c(F)c3)n[nH]2)cc1`: the inhibition was -0.01%.
Still for that read-out and setting: in the case of `O=C(Nc1n[nH]c2cc(-c3cc(F)ccc3F)ccc12)C1CC1` it was 0.43%; in that of `NS(=O)(=O)c1ccc(N/N=C2\C(=O)Nc3ccc(C(=O)NCCCn4ccnc4)cc32)cc1`, 0.75%.
Still for that read-out and setting: the value for `CCN(CC)Cc1ccc(Nc2nccc(-c3cnn4ncccc34)n2)cc1` was 0.22%; that for `COc1ccc2ncn(-c3cc(O[C@H](C)c4ccccc4Cl)c(C(N)=O)s3)c2c1` was 1.09%.
